The values that follow come from PubChem BioAssay AID1979 (Broad Institute, 2009).

Screen size: about 300,000 compounds; about 1,700 (0.57%) were called active. About 2% were inconclusive and are not listed.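 The calls were made as follows: active = growth inhibition above about 58% in most replicates (limit read from the data, passing the limit was not always enough); inconclusive = exactly half the replicates above a set limit; inactive = most replicates below a set limit.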 What follows is part of a selection rich in actives, with near analogues and random picks from the rest.

The assay is described as follows: C. albicans growth inhibition with fluconazole, primary screen, CaCi-2 strain, Alamar Blue fluorescence (AID 1979).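 Also: all wells also contain fluconazole at 8 µg/ml as a sub-toxic cotreatment; 0% = median of DMSO wells and 100% = median of geldanamycin control wells.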 The settings on record: C. albicans CaCi-2 (fluconazole-resistant clinical isolate) + fluconazole, 48 h, hits give high values, concentration not given here. A general note: Alamar Blue is a resazurin reagent that responds to reducing activity.
Consider `O=C(CSC1=NS(=O)(=O)c2cc(F)ccc2N1)Nc1ccccc1F`, for which the growth inhibition is 5.53% (inactive).
The figure for `O=C(OCCN1C(=O)c2ccccc2C1=O)Oc1ccccc1` is 4.11% (inactive); for `COc1cc(C2NC(=O)NC(c3ccccc3)=C2C(C)=O)c(Br)cc1OCC(N)=O` (stereo not given) it is 6.65% (inactive); for `O=C(Nc1cccc2c1CCCC2)c1ccc(F)cc1` it is -3.5% (inactive).
`CC(=O)O[C@H]1CC[C@@]2(C)[C@@H](CC[C@@H]3[C@@H]2CC[C@]2(C)[C@@H](C(C)(C)O)C[C@@H]32)C1`: the growth inhibition is 1.13% (inactive).
In the case of `CCc1nnc(NC(=O)CCC(=O)O)s1`, the growth inhibition was -5.2% (inactive).
The figure for `COc1ccc(/C=C(/NC(=O)c2ccc(C)cc2)c2nc3ccccc3[nH]2)cc1OC` is 23.2% (inactive); for `CCOc1cc(N2CCOCC2)c(OCC)cc1NC(=O)COc1cccc2cccnc12` it is 101% (active); for `CCOc1cc(/C=N/NC(=O)c2cccc(S(=O)(=O)N3CCOCC3)c2)ccc1OCC(=O)N(C)C` it is 3.22% (inactive).
As for `COc1ccc(C(=O)C2CCCN(Cc3cccn3-c3ccccn3)C2)c(C)c1` (stereo not given), the growth inhibition is 110% (active).
On to `COc1cc(NS(=O)(=O)c2ccc3ccccc3c2)c2ncccc2c1`, for which the growth inhibition was 89.3% (active).
`CC(=O)Nc1ccc(Nc2c3ccccc3nc3ccccc23)cc1`: the growth inhibition is 111% (active).
The value for `COc1ccc(CCNc2cc(N3CCN(C(=O)c4ccccc4OC)CC3)ccc2[N+](=O)[O-])cc1OC` was -7.13% (inactive).
The figure for `CN(C(=O)COC(=O)CNC(=O)C12CC3CC(CC(C3)C1)C2)c1ccccc1` is -17.2% (inactive); for `Cc1cccc(N(Cc2ccccc2)C(=O)c2cc(S(=O)(=O)N3CCOCC3)ccc2F)c1` it is -1.4% (inactive).
The value for `CCOC(=O)c1c(-c2ccccc2)oc2cc(Br)c(O)cc12` was 15.1% (inactive); that for `O=C(CN(C(=O)c1csnn1)c1cccc(Cl)c1)NC1CCCC1` was 9.33% (inactive).
On to `NC(=O)C1CCN(C(=O)COc2ccc3c4c(c(=O)oc3c2)CCC4)CC1`, for which the growth inhibition was -1.66% (inactive).
The value for `Cc1ccc(NS(=O)(=O)c2ccc(C)c(NC(=O)COc3ccc4ccccc4c3)c2)c(C)c1` was 31.8% (inactive).
For `CC[n+]1cc(C)ccc1/C=C/c1ccc(N(C)C)cc1`, the growth inhibition was 79.2% (active).
For `O=C(N/N=C/c1cc([N+](=O)[O-])ccc1O)/C(=C\c1cccs1)NC(=O)c1ccccc1`, the growth inhibition was 116% (active).
For the compound `O=c1c(-c2cccc(Cl)c2)c[nH]n1-c1ccccc1`, the growth inhibition is 0.955% (inactive).
Turning to `CCOc1ccc(-n2c(O)c(/C=N/Nc3nc(C)cc(C)n3)c3ccccc3c2=O)cc1`, the growth inhibition is 113% (active).
As to `O=C(Nc1nc(-c2ccco2)c(-c2ccco2)s1)c1ccco1`, the growth inhibition was -0.652% (inactive).
In the case of `O=C1c2ccccc2C(=O)c2c1cccc2N1CCN(C/C=C/c2ccccc2)CC1`, the growth inhibition is 8.05% (inactive).
Turning to `Cc1cc(Nc2ccc(C(=O)N3CCCCC3)cc2)c2cccc(C)c2n1`, the growth inhibition is 2.84% (inactive).
The figure for `Nc1c(C(=O)Nc2ccc3c(c2)OCCO3)nnn1Cc1ccccc1` is 9.7% (inactive); for `CCN(CC(=O)Nc1cccc(S(=O)(=O)N2CCCCC2)c1)Cc1ccccc1` it is -0.00245% (inactive).
For `Cc1cccc(C(=O)N2CCc3c([nH]c4ccccc34)C2CC(C)C)n1` (stereo not given), the growth inhibition was 12.9% (inactive).
The value for `CCOc1ccc(-n2c(O)c(/C=N/c3ccnn3Cc3ccncc3)c3ccccc3c2=O)cc1` was 15.4% (inactive); that for `Cc1onc(NC(=O)c2ccc([N+](=O)[O-])o2)c1Br` was -0.786% (inactive).
Consider `CC(C)Oc1ccc(CCC(=O)NNC(=S)NCc2ccccc2)cc1`, for which the growth inhibition is 1.53% (inactive).
Take `O=C(CC(c1ccccc1)c1cc(Cl)ccc1O)NCCN1CCOCC1` (stereo not given): the growth inhibition was -8.66% (inactive).
For the compound `CCC(C)N(C(=O)COC(=O)c1nc(Cl)ccc1Cl)C1CCS(=O)(=O)C1` (stereo not given), the growth inhibition is -0.955% (inactive).
The figure for `CC(C)CN(C(=O)c1ccc2c(c1)OCO2)C1CCS(=O)(=O)C1` (stereo not given) is 3.11% (inactive); for `Cn1c(NN)nc2sc3c(c2c1=O)CCC3` it is 87.2% (active).
Take `OC(COCCC12CC3CC(CC(C3)C1)C2)CN1CCCCC1` (stereo not given): the growth inhibition is 8.32% (inactive).
The figure for `CCOC(=O)N1CCN(C(=O)c2ccc(S(=O)(=O)Nc3cccc(C(F)(F)F)c3)cc2)CC1` is -2.84% (inactive).
The value for `CCOC(=O)c1[nH]ncc1CN1CCCC(C(=O)c2ccc(OC)cc2C)C1` (stereo not given) was -8.68% (inactive); that for `OC(CNCC1CCCO1)Cn1c2ccc(Br)cc2c2cc(Br)ccc21` (stereo not given) was 101% (active).
The value for `Cc1ccc(S(=O)(=O)NC(C)C(=O)NCc2ccc(Cl)cc2)cc1` (stereo not given) was -3.28% (inactive).
Consider `CCN(CC)CCCN=Cc1c(O)n(-c2ccc(C)cc2)c(=O)c2ccccc12`, for which the growth inhibition is -8.89% (inactive).
The value for `COc1ccc(S(=O)(=O)NCc2cccnc2)cc1NC(=O)c1ccc(C)cc1` was -3.27% (inactive); that for `CC1=NNC(=O)C1Cc1c(Cl)cccc1Cl` (stereo not given) was -0.631% (inactive); that for `CC1COc2ccccc2N1C(=O)c1ccc(F)cc1` (stereo not given) was -3.04% (inactive).
As to `CCOc1cc(N2CCOCC2)c(OCC)cc1NC(=O)c1cc(C)nc2ccccc12`, the growth inhibition was -4.82% (inactive).
The figure for `O=[N+]([O-])c1ccc(N/N=C/c2ccccc2)cc1` is -28.5% (inactive); for `COC(=O)c1ccc(SCc2ccccc2)nc1` it is 13.7% (inactive).
Take `Cc1ccc(C)c(NC(=S)NNC(=O)c2csc(C)c2)c1`: the growth inhibition was 82.7% (active).
The value for `Cc1cccnc1NC(=O)Cn1c(=O)oc2ccccc21` was -0.441% (inactive).
The figure for `COc1cccc(/C=N/Nc2ncc(C(F)(F)F)cc2Cl)c1O` is 3.96% (inactive).
The value for `CC(OC(=O)CCC(=O)c1ccccc1)C(=O)Nc1ccc(F)cc1` (stereo not given) was -2.1% (inactive); that for `COc1ccc(N(C(=O)CNC(=O)c2ccco2)C(C(=O)NCC2CCCO2)c2ccccc2)cc1Cl` (stereo not given) was 7.7% (inactive); that for `Cc1ccc(C)c(NC(=O)COC(=O)Cn2c(C)csc2=O)c1` was -4.71% (inactive).
With `CCN1C(=O)[C@H]2[C@@H](c3ccc(-c4ccc(OC)cc4)cc3)N[C@@](Cc3ccccc3)(C(=O)OC)[C@H]2C1=O`, the growth inhibition is 3.17% (inactive).
The value for `COC(=O)Cc1cc(=O)n(-c2nc3ccccc3s2)[nH]1` was 93.5% (active); that for `COc1ccc(S(=O)(=O)NCCCc2ccccc2)cc1` was -3.19% (inactive); that for `O=C(CCc1ccccc1)NNC(=O)c1ccc(Br)cc1` was 5.83% (inactive).
Take `CN(C)c1ccc(/C=N\S(=O)(=O)c2ccccc2)cc1`: the growth inhibition is -0.179% (inactive).
As for `Cc1ccc(OCCC(=O)OCC(=O)N2c3ccccc3NC(=O)C2(C)C)cc1`, the growth inhibition is -5.48% (inactive).
The value for `COc1ccc(OC)c(NC(=O)CSc2nc(-c3ccccc3)cc(=O)[nH]2)c1` was 55% (inactive); that for `COc1ccc(C2=NN(C(C)=O)C(c3ccccc3)C2)cc1` (stereo not given) was -6.81% (inactive); that for `S=c1[nH]nc(-c2cccs2)n1/N=C/c1cccs1` was 78.7% (active).
The value for `CC(C)c1cc(CN2CCOCC2)cc(C(C)C)c1O` was 5.31% (inactive).
With `Cc1ccc(S(=O)(=O)N2CCC(C(=O)OCC(=O)N(C)c3ccccc3)CC2)cc1C`, the growth inhibition was 5.01% (inactive).
The figure for `Nc1cc(N)nc(SCc2cccc(F)c2)n1` is 93.5% (active); for `CC1CC2=C(CC1/C=N/NC(N)=S)C(C)(C)CCC2` (stereo not given) it is 26.2% (inactive).
The value for `COc1ccc(/C=N/Nc2ncnc3sc4c(c23)CCCC4)cc1O` was 18.5% (inactive); that for `CCNS(=O)(=O)c1ccc(NC(=O)Nc2cccc(C(F)(F)F)c2)cc1` was -8.1% (inactive).
The figure for `OC(CNCCc1ccc(Cl)cc1Cl)COc1ccccc1` (stereo not given) is 7.1% (inactive).
With `CCN1C(=O)[C@H]2[C@@H](c3ccc(-c4ccc(F)cc4)cc3)N[C@@](Cc3ccccc3)(C(=O)OC)[C@H]2C1=O`, the growth inhibition is -6.22% (inactive).
`O=C(Nc1nnc(C2COc3ccccc3O2)o1)c1ccc(F)cc1` (stereo not given): the growth inhibition was 85.8% (active).
The figure for `COc1ccc(N/N=C2/CCCCC2=O)cc1` is -21.7% (inactive).
The value for `CC(=O)N1CCN(C(=O)c2cc(-c3ccc(Cl)s3)nc3ccccc23)CC1` was 11.4% (inactive); that for `CCc1ccc(S(=O)(=O)N/N=C\c2ccc([N+](=O)[O-])o2)cc1` was 13.3% (inactive); that for `Oc1ccc(CN2CCN(c3ncccn3)CC2)cc1` was -5.62% (inactive).
The figure for `O=C(Nc1ccccc1F)c1ccc2c(c1)OCO2` is -5.7% (inactive); for `NC(=O)COc1ccc2c3c(c(=O)oc2c1)CCCCC3` it is 122% (active).
Regarding `O=C(Nc1cccc(-c2nc3ccccc3[nH]2)c1)c1ccc(C(=O)Nc2cccc(-c3nc4ccccc4[nH]3)c2)cc1`, the growth inhibition is -12.9% (inactive).
Turning to `COC(=O)c1cc(-c2cccs2)nc2ccccc12`, the growth inhibition was -7.15% (inactive).
The value for `CCOC(=O)c1c(-c2ccccc2)oc2cc(Br)c(O)c(C=O)c12` was 99.6% (active); that for `COc1cccc(CC(=O)Nc2nc(-c3ccc(OC)c(OC)c3)cs2)c1` was -0.204% (inactive).
The figure for `O=C(CCCO)N/N=C/c1cc(Br)ccc1O` is -31.2% (inactive); for `Cc1ccccc1-n1c(SCC(=O)NCc2cccs2)nnc1-c1ccncc1` it is 8.03% (inactive).
Take `CCOc1ccc(CCNC(=O)COC(=O)CCS(=O)(=O)c2ccc(C)cc2)cc1OCC`: the growth inhibition is -6.92% (inactive).
Take `CC1CCCCN1S(=O)(=O)CCNC(=O)c1ccccc1` (stereo not given): the growth inhibition is 0.685% (inactive).
The value for `O=C(N/N=C/c1ccc(O)c2ccccc12)c1cccnc1` was 11.5% (inactive).
Consider `COc1ccc(C(=O)C2CCCN(Cc3ccc4nonc4c3)C2)c(C)c1` (stereo not given), for which the growth inhibition was 3.47% (inactive).
`Cc1c(Cl)c([N+](=O)[O-])nn1Cc1ccc(C(=O)N/N=C\c2cc(Cl)ccc2O)o1`: the growth inhibition is 112% (active).
The value for `COc1ccc(-c2cc(C(=O)NC(Cc3c[nH]c4ccccc34)C(=O)O)c(C)o2)cc1OC` (stereo not given) was -7.28% (inactive).
